Shown are actives, neighbours in structure and some others; about 17% of the full set was active somewhere.
TDP1 inh: qHTS Assay for Inhibitors of Tyrosyl-DNA Phosphodiesterase (TDP1). recombinant TDP1, AlphaScreen DNA substrate cleavage. 0.28% of 350,000 active. Tyrosyl-DNA phosphodiesterase 1 (Homo sapiens), Q9NUW8. Potency, µM (doses to about 130 µM), without a hit: at the highest dose activity change, negative = inhibition, most hits filed as inhibitors; also: % is scaled to controls: 0 for no effect and ±100 for the full control effect; nearly all actives have a fitted effect of over 40% in size
Target sequence (Q9NUW8 whole entry, looked up): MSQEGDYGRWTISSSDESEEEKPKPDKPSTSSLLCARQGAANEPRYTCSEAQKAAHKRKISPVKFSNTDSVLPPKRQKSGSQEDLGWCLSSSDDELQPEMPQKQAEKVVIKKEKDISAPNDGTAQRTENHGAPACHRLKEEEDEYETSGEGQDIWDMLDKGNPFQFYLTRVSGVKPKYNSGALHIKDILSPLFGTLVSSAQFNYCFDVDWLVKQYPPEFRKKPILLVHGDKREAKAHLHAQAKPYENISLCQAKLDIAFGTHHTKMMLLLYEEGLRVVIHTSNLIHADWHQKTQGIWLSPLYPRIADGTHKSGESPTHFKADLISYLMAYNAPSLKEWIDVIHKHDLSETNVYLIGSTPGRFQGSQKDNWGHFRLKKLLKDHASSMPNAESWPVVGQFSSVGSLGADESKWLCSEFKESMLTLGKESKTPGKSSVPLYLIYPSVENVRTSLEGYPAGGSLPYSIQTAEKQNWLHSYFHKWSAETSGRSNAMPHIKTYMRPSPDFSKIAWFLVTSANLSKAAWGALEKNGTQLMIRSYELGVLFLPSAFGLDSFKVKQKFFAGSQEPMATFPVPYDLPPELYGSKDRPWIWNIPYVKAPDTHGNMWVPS
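Steps: enzyme plus compound, 15 min RT; add biotin/phosphotyrosine-FITC oligonucleotide (15 nM final), react 5 min; add donor/acceptor beads (10 ug/ml final), 10 min; read AlphaScreen. Tdp1 at 1 nM final.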
TDP1 cell noCPT: qHTS for Inhibitors of human tyrosyl-DNA phosphodiesterase 1 (TDP1): qHTS in cells in absence of CPT. AID 686978, 2013. Potency, µM (highest dose often 46.2 µM), without a hit: at the highest dose activity change, negative = growth inhibition, usual class: inhibitors. 15% of 420,000 active. DT40 Tdp1-/- hTDP1 cells, no CPT, ATP luminescence, 48 h; also: % is scaled to controls: 0 for no effect and ±100 for the full control effect; nearly all actives have a fitted effect of over 55% in size
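Readout: luminescence from CellTiter-Glo after 30 min in the dark at RT. Cells: DT40 Tdp1-/- with stable hTDP1, 400/well. Exposure: compounds alone, ≥48 hr, 37 °C.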
ClpP mod: qHTS Assay for Activators of ClpP | purified B. subtilis ClpP, FRET peptide cleavage, 20 min | Potency, µM (doses to about 57.5 µM), inactives show at the highest dose activity change, negative = active | 1.9% of 340,000 active | AID 651965, 2013; active = well fitted falling curve with a large enough effect; inconclusive = small, poorly fitted or top-dose-only effect; inactive = no such curve, though single readings can be large or run the other way; also: the source files actives as falling curves though it sought activators and does not explain the sign; nearly all actives have a fitted effect of over 65% in size
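FRET quenching reversal measured ClpP activation: 10 microg/mL B. subtilis ClpP at pH 8 with the FRET-FV decapeptide, read at 430 nm after 320 nm excitation. The 20-min minus 0-min signal was scaled between DMSO/no-enzyme wells and ADEP (5.8 microM final).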
DT40 TDP1 CPT: qHTS for Inhibitors of human tyrosyl-DNA phosphodiesterase 1 (TDP1): qHTS in cells in presence of CPT | chicken DT40 Tdp1-/-;hTDP1 cells + 20 nM CPT, ATP luminescence, 48 h | Potency, µM (doses to about 46.2 µM), without a hit: at the highest dose activity change, negative = growth inhibition, hits mostly inhibitors | 12% of 420,000 active; also: % is scaled to controls: 0 for no effect and ±100 for the full control effect; nearly all actives have a fitted effect of over 55% in size
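Chicken DT40 Tdp1-/- cells stably complemented with human TDP1 were seeded at 400 cells/well in medium containing 20 nM camptothecin, exposed to pin-transferred compounds, and grown at 37 °C for at least 48 hr. Viability was read as ATP luminescence.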
* hit, by the source's call; u = inconclusive; x = not tested or not shown; ! = not confirmed by another sample. Unless noted, calls follow the shape of the dose curve; as a rule, active = well fitted curve in the direction sought with a large enough effect; inconclusive = small, poorly fitted or top-dose-only effect, or another doubt; inactive = no such curve, though single readings can be large; an effect the other way counts as inactive or inconclusive. Potency is read from the fitted curve at half-maximal effect.

SMILES | TDP1 inh | TDP1 cell noCPT | ClpP mod | DT40 TDP1 CPT
Cc1noc(-c2ccc(NCc3ccccc3)c([N+](=O)[O-])c2)n1 | 5.7% | u | -2.3% | 18.4µM*
O=C(Nc1ccc2oc(-c3ccncc3)nc2c1)c1ccc(Br)o1 | x | -11.6% | x | 17.2%
COC(=O)c1ccc2nc(-c3cccc(Cl)c3)c(Cc3cccc(Cl)c3)n2c1 | x | u | u | 4.61µM*
CCS(=O)(=O)N1Cc2ccccc2CC1C(=O)Nc1nnc(SCc2c(Cl)cccc2Cl)s1 (stereo not given) | 5.8% | u | -8.3% | u
O=C(c1cc(C(F)(F)F)cc(C(F)(F)F)c1)N1CCC2(CC1)CN(c1ccccc1)C2 | x | 13µM* | x | u
O=C(Nc1nc2ccc(F)cc2s1)c1ccc([N+](=O)[O-])o1 | x | 7.31µM* | 1.2% | 6.51µM*
O=C(c1cnn2c(C(F)(F)F)cc(-c3ccc(F)cc3)nc12)N1CCc2ccccc2C1 | 2.4% | 20.6µM* | -4.8% | u
CCCCC[n+]1ccn(C2=C([O-])c3ccccc3C(=O)/C2=N\S(=O)(=O)c2ccc(Br)cc2)c1 | 4.8% | u | 5.0% | 10.3µM*
O=C(Nc1ccc(C2=CN(Cc3ccccc3)CCC2=O)cc1)OCc1ccccc1 | -2.0% | -10.3% | 0.8% | -3.4%
CCSc1nnc(NC(=O)C2Cc3ccccc3CN2S(=O)(=O)CC)s1 (stereo not given) | -3.4% | 16.4µM* | -2.9% | u
Cc1nc(-c2ccc(F)cc2)sc1CCNC(=O)c1ccccc1 | 3.8% | 23.1µM* | -28.4% | 14.6µM*
Cc1ccc(CC(=O)NO)cc1 | x | -15.7% | 0.1% | u
COc1cc(C(=O)NNC(=O)c2n[nH]c3ccccc23)cc(OC)c1OC | 2.0% | -2.8% | 3.6% | -7.6%
Cn1cccc1-c1nc2ccccc2[nH]1 | 3.6% | -0.1% | 0.9% | -0.3%
COc1cc(SC)ccc1C(=O)OCc1nc2ccsc2c(=O)[nH]1 | x | 9.2µM* | -1.4% | 8.2µM*
CC1CN(C(=S)NC(=O)c2ccc(Cl)cc2)CC(C)O1 (stereo not given) | 2.7% | u | 1.3% | u
COc1ccc(C2/C=C\CNCC(=O)N2Cc2ccc(F)cc2)cc1 (stereo not given) | 11.5% | -8.9% | -0.8% | -8.4%
COc1ccc2c(c1)[C@H]1[C@H](CO2)[C@H](c2ccccc2)[C@]2(C)C(=O)Nc3cc(OC)c(OC)cc3C(=O)N12 | 6.1% | 20.6µM* | -5.9% | u
N#Cc1c(NC(=O)CCC(=O)O)sc2c1CCCC2 | -2.2% | -0.4% | -1.9% | 0.581µM*
O=C(Nc1ccccn1)c1ccc([N+](=O)[O-])o1 | 1.2% | 16.4µM* | 17.0% | 16.4µM*
CCOC(=O)c1c(C)c(-c2ccccc2)n(CC(=O)Nc2ccc(OCC)cc2)c1C | 0.0% | -28.7% | 1.4% | -2.8%
COc1ccc(/C=C2\CCC(C3CCCC3)C2=O)cc1 (stereo not given) | x | -3.9% | -4.5% | 4.0%
CSc1nc(-c2ccc(F)cc2)cc(=O)[nH]1 | 5.1% | -5.0% | 1.5% | 0.6%
Cn1cnc(S(=O)(=O)N2CCCC(C(=O)NCc3ccc(F)cc3)C2)c1 (stereo not given) | 3.8% | -7.3% | 0.9% | 12.0%
NC(=O)CSc1ncc2c(n1)-c1ccccc1N(Cc1ccccc1)S2(=O)=O | 0.0% | -8.1% | u | -24.6%
SMILES | TDP1 inh | TDP1 cell noCPT | ClpP mod | DT40 TDP1 CPT
Cc1ccc([C@H]2C[C@H](O)[C@@H](n3cc(-c4ccc(F)cc4)nn3)CN2C(=O)C2CCCCC2)cc1 | x | u | -1.1% | u
CC(C)c1nc2oc3c(N4CCNCC4)ncnc3c2c2c1CCC2 | x | 16.8% | -2.5% | -13.8%
COc1ccc(C(=O)CCS(=O)(=O)c2ccc(C)cc2)cc1 | 0.3% | 2.31µM* | -1.6% | 2.59µM*
c1ccc(-c2ccc(N3CC4(CCNCC4)C3)cc2)cc1 | x | 2.59µM* | x | 4.11µM*
CCOc1ccc(NC(=O)Cn2cc(C(=O)c3ccc(C)c(C)c3)c(=O)c3cc(OC)c(OC)cc32)cc1 | 1.3% | -1.0% | -2.1% | -11.8%
COc1ccc(-c2nnc(SCc3csc(N)n3)n2C)cc1 | 3.9% | -6.5% | -0.7% | -14.8%
COc1cccc(OC)c1C(=O)N=c1sc2cc(S(C)(=O)=O)ccc2n1C | 3.7% | -18.3% | x | -10.1%
O=C(N/N=C/c1ccc(Cl)cc1)c1n[nH]c2c1CCCC2 | x | 0.92µM* | x | 0.581µM*
COc1cc(CN2CCC(C(=O)NCC(C)(C)CN(C)C)CC2)ccc1OCc1ccccc1 | x | u | -1.3% | 6.51µM*
CCOc1ccc(C(=O)Nc2c(C(=O)c3ccccc3)oc3ccccc23)cc1 | 1.1% | -1.1% | u | -16.3%
CC(C)Nc1nc(NC(C)C)nc(SCC(N)=O)n1 | 2.7% | -12.3% | x | 2.5%
O=C(CCCn1c(=O)c2ccccc2n(Cc2ccccc2)c1=O)NCc1ccco1 | -1.8% | 14.6µM* | -18.9% | 11.6µM*
COc1ccc(NC(=S)N/N=C/c2cccn2Cc2ccc(F)cc2Cl)cc1 | 5.0% | 10.3µM* | x | 23.1µM*
CCOC(=O)C1CCN(C(=O)c2ccc3c(c2)sc2nc(-c4ccc(OCC)cc4)cn23)CC1 | 1.3% | 6.51µM* | 4.2% | 7.31µM*
Cc1ccc(-n2ncc3c(N(CC(C)C)CC(C)C)ncnc32)c(C)c1 | -5.4% | u | -15.6% | 20.6µM*
CC(=O)N1CCN(C(=O)CN2C(=O)NC(C)(c3ccc4ccccc4c3)C2=O)CC1 (stereo not given) | 0.5% | u | -2.4% | -17.5%
CC1CCN(S(=O)(=O)c2ccc3nc(NCc4ccc(N(C)C)cc4)ccc3c2)CC1 | 10.5% | 11.6µM* | u | 23.1µM*
O=C(C[C@@H]1C/C=C\C[C@H](NC(=O)OCC2c3ccccc3-c3ccccc32)C(=O)OC[C@H]2CCCN2C1=O)N[C@@H](CO)Cc1ccccc1 | 2.9% | 4.61µM* | -1.0% | 4.61µM*
COCC(=O)N1CCC2(CCCN(c3ccccn3)C2)CC1 | x | -9.3% | x | u
CCC(OC(=O)C(C)N1C(=O)C(=O)c2ccccc21)C(=O)Nc1ccccc1OC (stereo not given) | 1.8% | 5.8µM* | x | 4.61µM*
Cc1ccnc(NC(=O)CCNC(=O)c2ccccc2Cl)c1 | 2.4% | 8.5% | -1.2% | 8.6%
Cc1c(Cl)cccc1NC(=O)Cc1cccs1 | 0.8% | 15.6% | 0.7% | -11.5%
O=c1c(-c2ccco2)nc2ccccc2n1C(c1ccccc1)c1nc2ccccc2[nH]1 (stereo not given) | x | 23.1µM* | 4.7% | 16.4µM*

Compound activity: PubChem BioAssay, National Center for Advancing Translational Sciences (NCATS)
